Data reported in PubChem BioAssay (Tox21).
Several values for one entry are separate records, joined by “and”; a condition that tells them apart may be missing. Identical values can stand only once. Records with an inconclusive call do not appear. Where a call stands in place of a potency, no number is given. The source holds several records for some structures; these can differ, active in one and inactive in another. Activity calls are given as the source filed them. Calls follow the shape of the dose curve; as a rule, active = well fitted curve in the direction sought with a large enough effect in the repeat runs; inconclusive = weak or mixed curves; inactive = no such curve, though single readings can be large; an effect the other way counts as inactive or inconclusive.

Test: qHTS assay for identifying genotoxic compounds that show differential cytotoxicity against isogenic chicken DT40 cell lines with known DNA damage response pathways - Rev3 mutant cell line (AID 743014); also: nearly all actives have a fitted effect of over 55% in size; also: potency is read from the fitted curve at half-maximal effect
Details: chicken DT40 Rev3-/- viability, CellTiter-Glo, 40 h; series mostly up to 68.4 µM

| Compound | Potency |
| --- | --- |
| O=S1(=O)N=C(O)c2ccccc21 | inactive |
| Cn1c(N)nc2nc[nH]c2c1=O | inactive |
| O=C(O)/C=C/c1cnc[nH]1 | inactive |
| SC1CCCC1 | inactive |
| NC1CCN(c2nc3c(cc2F)c(=O)c(C(=O)O)cn3-c2ccc(F)cc2F)C1 (centres undefined) | 13.3 µM (active) |
| CCOc1nc2cccc(C(=O)O)c2n1Cc1ccc(-c2ccccc2-c2nn[nH]n2)cc1 | inactive |
| CN1CCC[C@@H]1c1cccnc1 | inactive |
| NC(N)=N/N=C/c1c(Cl)cccc1Cl | 23.7 µM (active) |
| CN(C)CCCOc1nn(Cc2ccccc2)c2ccccc12 | 12.7 µM (active) |
| Cc1ccc(C(N)=O)cc1N | inactive |
| O=[N+]([O-])c1cc[n+]([O-])cc1 | inactive |
| C[C@H](CCC(=O)O)[C@H]1CC[C@H]2[C@@H]3[C@H](O)C[C@@H]4C[C@H](O)CC[C@]4(C)[C@H]3CC[C@]12C | inactive |
| CCCCOC(=O)/C=C\C(=O)OCCCC | inactive |
| Cc1cccc(C(C)(C)C)c1O | inactive |
| CCCc1ccccc1 | inactive |
| CC(C)(C)c1cc(O)c(C(C)(C)C)cc1O | 13.7 µM (active) |
| Cc1ccc(C)o1 | inactive |
| C#CCOC(=O)[C@@H](C)Oc1ccc(Oc2ncc(Cl)cc2F)cc1 | inactive |
| NC[C@H]1O[C@H](O[C@H]2[C@H](O)[C@@H](O[C@H]3O[C@H](CO)[C@@H](O)[C@H](N)[C@H]3O)[C@H](N)C[C@@H]2N)[C@H](O)[C@@H](O)[C@@H]1O | inactive |
| Cc1cc(CC(=O)O)c(C)n1-c1ccc(Cl)cc1 | 33.5 µM (active) |
| Cc1c(Cn2ccnc2)c2ccccc2n1CCC(=O)O | inactive |
| CCCCC(CC)COCCCN (centres undefined) | 60.4 µM (active) |
| O=[N+]([O-])c1cccc(Cl)c1Cl | inactive |

Test: qHTS assay for identifying genotoxic compounds that show differential cytotoxicity against isogenic chicken DT40 cell lines with known DNA damage response pathways - Rad54/Ku70 mutant cell line (AID 743015); also: nearly all actives have a fitted effect of over 60% in size; also: potency is read from the fitted curve at half-maximal effect
Details: DT40 Rad54/Ku70 mutant viability, CellTiter-Glo, 40 h; series mostly up to 66.8 µM

| Compound | Potency |
| --- | --- |
| O=S1(=O)N=C(O)c2ccccc21 | inactive |
| O=C(O)/C=C/c1cnc[nH]1 | inactive |
| SC1CCCC1 | inactive |
| NC1CCN(c2nc3c(cc2F)c(=O)c(C(=O)O)cn3-c2ccc(F)cc2F)C1 (centres undefined) | 18.8 µM (active) |
| CCOc1nc2cccc(C(=O)O)c2n1Cc1ccc(-c2ccccc2-c2nn[nH]n2)cc1 | 29.8 µM (active) |
| CN1CCC[C@@H]1c1cccnc1 | inactive |
| NC(N)=N/N=C/c1c(Cl)cccc1Cl | 21.1 µM (active) |
| CN(C)CCCOc1nn(Cc2ccccc2)c2ccccc12 | 11.4 µM (active) |
| O=[N+]([O-])c1cc[n+]([O-])cc1 | inactive |
| C[C@H](CCC(=O)O)[C@H]1CC[C@H]2[C@@H]3[C@H](O)C[C@@H]4C[C@H](O)CC[C@]4(C)[C@H]3CC[C@]12C | inactive |
| CCCCOC(=O)/C=C\C(=O)OCCCC | inactive |
| Cc1cccc(C(C)(C)C)c1O | inactive |
| O=C1c2cccc(O)c2C(=O)c2c(O)cc(CO)cc21 | 24.3 µM (active) |
| CCCc1ccccc1 | inactive |
| CCCCCC(CO)CCC (centres undefined) | inactive |
| CC(C)(C)c1cc(O)c(C(C)(C)C)cc1O | 13.7 µM (active) |
| Cc1ccc(C)o1 | inactive |
| CC(=O)O[C@@H]1C(=O)O[C@@H]2[C@H]1OC(=O)[C@@H]2OC(C)=O | 26.6 µM (active) |
| NC[C@H]1O[C@H](O[C@H]2[C@H](O)[C@@H](O[C@H]3O[C@H](CO)[C@@H](O)[C@H](N)[C@H]3O)[C@H](N)C[C@@H]2N)[C@H](O)[C@@H](O)[C@@H]1O | inactive and 1.89 µM (active) |
| CCc1nn(C2CCCCC2)c2cc(C3(C#N)CCC(C(=O)O)CC3)ccc12 (centres undefined) | 61.1 µM (active) |
| CCCC(=O)OCC | 68.6 µM (active) |
| CCCCC(CC)(CO)CO | inactive |
| Cc1c(Cn2ccnc2)c2ccccc2n1CCC(=O)O | inactive |
| O=C(O)Cn1c(C(=O)Nc2nc(-c3ccccc3Cl)cs2)cc2ccccc21 | inactive |
| Nc1cnn([C@@H]2O[C@H](CO)[C@@H](O)[C@H]2O)c(=O)n1 | 6.12 µM (active) |
| CC1(C)CCC(C)(C)c2cc(NC(=O)c3ccc(C(=O)O)cc3)ccc21 | 23.7 µM (active) |
| CCCCOCCOCCOCCOCCO | inactive |
| O=[N+]([O-])c1cccc(Cl)c1Cl | inactive |

Test: qHTS assay to identify small molecule antagonists of the androgen receptor (AR) signaling pathway - cell viability counter screen (AID 743033; also: nearly all actives have a fitted effect of over 45% in size)
Details: AR-bla HEK293 viability, CellTiter-Glo luminescence, 16 h; series mostly up to 58.5 µM

| Compound | Potency |
| --- | --- |
| CC[C@H](C)[C@@H](C(=O)O)n1sc2ccccc2c1=O | inactive |
| O=S1(=O)N=C(O)c2ccccc21 | inactive |
| Cn1c(N)nc2nc[nH]c2c1=O | inactive |
| O=C(O)/C=C/c1cnc[nH]1 | inactive |
| SC1CCCC1 | inactive |
| CN(C)C/C=C(/c1ccc(Br)cc1)c1cccnc1 | inactive |
| CCOc1nc2cccc(C(=O)O)c2n1Cc1ccc(-c2ccccc2-c2nn[nH]n2)cc1 | inactive |
| CN1CCC[C@@H]1c1cccnc1 | inactive |
| CN(C)CCCOc1nn(Cc2ccccc2)c2ccccc12 | inactive |
| Cc1ccc(C(N)=O)cc1N | inactive |
| CCCCCc1ccc(N)cc1 | inactive |
| O=C(O)c1cccc(N(Cc2cccnc2)c2ccc(OC(F)F)c(OC(F)F)c2)c1 | inactive |
| C[C@H](CCC(=O)O)[C@H]1CC[C@H]2[C@@H]3[C@H](O)C[C@@H]4C[C@H](O)CC[C@]4(C)[C@H]3CC[C@]12C | inactive |
| O=c1[nH]cnc2ccccc12 | inactive |
| CCCCOC(=O)/C=C\C(=O)OCCCC | inactive |
| Cc1cccc(C(C)(C)C)c1O | inactive |
| O=C1c2cccc(O)c2C(=O)c2c(O)cc(CO)cc21 | inactive |

| Compound | Potency |
| --- | --- |
| CCCc1ccccc1 | inactive |
| CCCCCC(CO)CCC (centres undefined) | inactive |
| Cc1ccc(C)o1 | inactive |
| C#CCOC(=O)[C@@H](C)Oc1ccc(Oc2ncc(Cl)cc2F)cc1 | inactive |
| CC(=O)O[C@@H]1C(=O)O[C@@H]2[C@H]1OC(=O)[C@@H]2OC(C)=O | inactive |
| NC[C@H]1O[C@H](O[C@H]2[C@H](O)[C@@H](O[C@H]3O[C@H](CO)[C@@H](O)[C@H](N)[C@H]3O)[C@H](N)C[C@@H]2N)[C@H](O)[C@@H](O)[C@@H]1O | inactive |
| Cc1cc(CC(=O)O)c(C)n1-c1ccc(Cl)cc1 | inactive |
| CCCC(=O)OCC | inactive |
| CCCCC(CC)(CO)CO | inactive |
| Cc1c(Cn2ccnc2)c2ccccc2n1CCC(=O)O | inactive |
| O=C(O)Cn1c(C(=O)Nc2nc(-c3ccccc3Cl)cs2)cc2ccccc21 | inactive |
| Nc1cnn([C@@H]2O[C@H](CO)[C@@H](O)[C@H]2O)c(=O)n1 | inactive |
| CC1(C)CCC(C)(C)c2cc(NC(=O)c3ccc(C(=O)O)cc3)ccc21 | inactive |
| CCCCOCCOCCOCCOCCO | inactive |
| COC(=O)CSc1cc(N=c2sc(=O)n3n2CCCC3)c(F)cc1Cl | inactive |
| O=[N+]([O-])c1cccc(Cl)c1Cl | inactive |
